Measurements reported in the supplement of paper PMC11732987, “Enantioselective OTUD7B fragment discovery through chemoproteomics screening and high-throughput optimisation” (Communications Chemistry, 2025).

Experiments:
Experiment in all cases: log2 ratio of Biotin-Ahx-Ub-VS probe labelling (fragment/DMSO); higher = less target engagement (more negative = stronger competition), active = hit call of the paper (q ≤ 0.05, log2 ratio ≤ -1)
Settings in all cases: compound concentration: 200 uM; treatment time: 3 h
[1] = target: T1, USP19 (UniProt O94966)
T1 sequence (whole entry): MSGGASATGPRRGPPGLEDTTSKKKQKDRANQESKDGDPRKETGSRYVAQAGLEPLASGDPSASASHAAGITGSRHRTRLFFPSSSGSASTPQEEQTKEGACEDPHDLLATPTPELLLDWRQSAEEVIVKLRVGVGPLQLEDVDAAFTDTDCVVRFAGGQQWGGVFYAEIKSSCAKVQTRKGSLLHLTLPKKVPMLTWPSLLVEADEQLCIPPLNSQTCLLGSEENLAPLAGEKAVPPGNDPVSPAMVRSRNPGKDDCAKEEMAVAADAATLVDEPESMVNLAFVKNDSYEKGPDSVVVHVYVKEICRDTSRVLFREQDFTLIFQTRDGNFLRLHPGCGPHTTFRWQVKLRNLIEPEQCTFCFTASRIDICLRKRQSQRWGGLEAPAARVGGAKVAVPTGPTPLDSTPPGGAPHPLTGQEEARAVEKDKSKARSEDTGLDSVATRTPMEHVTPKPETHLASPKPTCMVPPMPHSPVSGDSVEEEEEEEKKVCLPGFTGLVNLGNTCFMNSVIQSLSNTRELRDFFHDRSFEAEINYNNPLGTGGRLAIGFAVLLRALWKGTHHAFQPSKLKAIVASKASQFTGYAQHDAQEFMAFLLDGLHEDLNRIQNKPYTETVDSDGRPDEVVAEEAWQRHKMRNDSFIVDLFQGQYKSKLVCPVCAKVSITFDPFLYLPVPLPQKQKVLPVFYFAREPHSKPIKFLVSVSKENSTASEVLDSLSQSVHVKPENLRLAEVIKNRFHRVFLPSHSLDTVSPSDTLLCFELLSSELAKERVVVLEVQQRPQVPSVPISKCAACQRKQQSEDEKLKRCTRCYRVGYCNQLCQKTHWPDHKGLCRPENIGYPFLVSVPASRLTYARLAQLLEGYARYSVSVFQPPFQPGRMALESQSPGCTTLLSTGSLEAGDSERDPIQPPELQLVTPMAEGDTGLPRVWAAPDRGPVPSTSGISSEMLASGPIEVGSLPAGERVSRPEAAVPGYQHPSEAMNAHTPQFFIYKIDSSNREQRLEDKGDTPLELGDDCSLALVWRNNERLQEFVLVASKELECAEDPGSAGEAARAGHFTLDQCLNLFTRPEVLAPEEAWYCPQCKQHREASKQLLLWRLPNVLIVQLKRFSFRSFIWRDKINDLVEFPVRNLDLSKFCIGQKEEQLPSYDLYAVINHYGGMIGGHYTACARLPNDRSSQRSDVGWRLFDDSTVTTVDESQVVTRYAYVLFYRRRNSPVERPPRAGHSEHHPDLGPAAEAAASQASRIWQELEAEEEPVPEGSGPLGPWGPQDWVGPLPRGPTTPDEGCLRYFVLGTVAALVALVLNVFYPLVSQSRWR
How it was run: (§1)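 Each value is an average log2 ratio of fragment to vehicle, tested by unpaired t-test. The underlying Spectronaut label-free quantities were global-median-normalised, and only proteins with ≥2 unique peptides were included. Triplicate HEK293T lysate samples (495 µg) were exposed to fragment at 200 µM or vehicle for 3 h, then to Biotin-Ahx-Ub-VS at 0.5 µM final for 1 h, before NeutrAvidin enrichment of labelled DUBs, LysC and trypsin digestion, and diaPASEF LC-MS/MS.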

[2] = target: USP24 (UniProt Q9UPU5)
USP24, sequence (Q9UPU5 whole entry): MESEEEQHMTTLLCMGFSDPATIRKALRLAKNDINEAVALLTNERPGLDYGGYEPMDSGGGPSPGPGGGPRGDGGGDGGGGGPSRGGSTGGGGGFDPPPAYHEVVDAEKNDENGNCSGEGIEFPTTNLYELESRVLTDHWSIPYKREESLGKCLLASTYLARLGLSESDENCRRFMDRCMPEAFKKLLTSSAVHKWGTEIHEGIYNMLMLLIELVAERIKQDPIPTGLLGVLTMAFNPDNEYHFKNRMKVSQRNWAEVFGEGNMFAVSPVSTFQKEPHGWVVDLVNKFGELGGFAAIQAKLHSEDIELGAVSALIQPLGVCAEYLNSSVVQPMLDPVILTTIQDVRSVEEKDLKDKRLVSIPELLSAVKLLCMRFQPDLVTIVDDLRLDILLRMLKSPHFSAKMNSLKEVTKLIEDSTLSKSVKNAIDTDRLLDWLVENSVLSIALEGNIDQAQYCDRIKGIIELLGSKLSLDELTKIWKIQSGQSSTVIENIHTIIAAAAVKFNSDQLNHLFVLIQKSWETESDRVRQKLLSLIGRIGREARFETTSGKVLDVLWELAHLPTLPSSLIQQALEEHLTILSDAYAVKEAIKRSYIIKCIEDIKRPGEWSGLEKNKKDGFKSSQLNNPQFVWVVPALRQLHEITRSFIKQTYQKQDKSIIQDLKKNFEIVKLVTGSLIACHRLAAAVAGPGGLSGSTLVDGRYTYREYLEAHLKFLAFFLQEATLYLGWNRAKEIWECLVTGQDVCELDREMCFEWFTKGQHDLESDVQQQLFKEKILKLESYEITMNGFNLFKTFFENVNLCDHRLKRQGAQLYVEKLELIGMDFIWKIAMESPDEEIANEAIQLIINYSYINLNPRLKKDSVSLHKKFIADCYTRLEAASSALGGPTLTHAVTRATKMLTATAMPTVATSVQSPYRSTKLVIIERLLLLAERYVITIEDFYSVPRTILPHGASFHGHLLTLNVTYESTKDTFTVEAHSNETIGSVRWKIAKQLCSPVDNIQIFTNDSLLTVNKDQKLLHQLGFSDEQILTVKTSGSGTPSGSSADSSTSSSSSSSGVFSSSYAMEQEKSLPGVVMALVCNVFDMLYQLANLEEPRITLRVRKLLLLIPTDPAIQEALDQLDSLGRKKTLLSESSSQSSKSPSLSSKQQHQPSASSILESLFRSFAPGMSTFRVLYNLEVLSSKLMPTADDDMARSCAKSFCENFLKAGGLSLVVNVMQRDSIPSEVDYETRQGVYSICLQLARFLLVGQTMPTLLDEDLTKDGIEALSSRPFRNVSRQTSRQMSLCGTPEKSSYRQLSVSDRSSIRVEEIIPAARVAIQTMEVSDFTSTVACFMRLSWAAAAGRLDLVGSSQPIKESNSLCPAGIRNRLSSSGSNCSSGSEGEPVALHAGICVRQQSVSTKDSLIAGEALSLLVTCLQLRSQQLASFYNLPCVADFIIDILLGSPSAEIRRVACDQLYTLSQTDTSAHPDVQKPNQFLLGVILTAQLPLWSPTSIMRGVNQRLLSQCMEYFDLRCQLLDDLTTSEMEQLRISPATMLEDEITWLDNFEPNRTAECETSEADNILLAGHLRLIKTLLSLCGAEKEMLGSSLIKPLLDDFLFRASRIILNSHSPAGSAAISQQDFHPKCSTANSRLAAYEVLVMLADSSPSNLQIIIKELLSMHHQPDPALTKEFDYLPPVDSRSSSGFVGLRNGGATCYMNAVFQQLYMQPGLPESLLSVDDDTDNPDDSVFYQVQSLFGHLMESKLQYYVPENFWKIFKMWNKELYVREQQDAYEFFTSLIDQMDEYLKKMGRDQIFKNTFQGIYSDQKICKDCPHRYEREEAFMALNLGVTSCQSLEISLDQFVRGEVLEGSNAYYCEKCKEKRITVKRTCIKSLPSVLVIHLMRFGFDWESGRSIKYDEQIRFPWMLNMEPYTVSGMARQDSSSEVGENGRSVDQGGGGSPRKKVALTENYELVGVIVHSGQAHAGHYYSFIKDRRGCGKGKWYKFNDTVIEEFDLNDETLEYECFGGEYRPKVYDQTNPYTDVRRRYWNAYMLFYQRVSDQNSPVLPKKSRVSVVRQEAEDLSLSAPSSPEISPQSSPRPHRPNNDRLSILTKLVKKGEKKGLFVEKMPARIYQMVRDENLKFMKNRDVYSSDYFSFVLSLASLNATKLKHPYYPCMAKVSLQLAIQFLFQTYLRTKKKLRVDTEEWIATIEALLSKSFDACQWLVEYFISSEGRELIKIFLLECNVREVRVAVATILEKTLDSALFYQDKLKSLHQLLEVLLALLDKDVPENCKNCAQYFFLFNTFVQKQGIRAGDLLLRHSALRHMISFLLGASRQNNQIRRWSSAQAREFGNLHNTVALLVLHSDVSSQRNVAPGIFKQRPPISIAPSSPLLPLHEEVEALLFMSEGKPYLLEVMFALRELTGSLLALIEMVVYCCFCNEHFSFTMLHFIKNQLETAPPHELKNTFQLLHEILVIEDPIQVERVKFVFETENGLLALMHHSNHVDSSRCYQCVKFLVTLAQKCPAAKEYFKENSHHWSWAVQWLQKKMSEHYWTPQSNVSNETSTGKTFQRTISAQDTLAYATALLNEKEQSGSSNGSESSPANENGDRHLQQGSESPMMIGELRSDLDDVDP
How it was run: as §1

[3] = target: T2, USP25 (UniProt Q9UHP3)
T2 sequence (whole entry): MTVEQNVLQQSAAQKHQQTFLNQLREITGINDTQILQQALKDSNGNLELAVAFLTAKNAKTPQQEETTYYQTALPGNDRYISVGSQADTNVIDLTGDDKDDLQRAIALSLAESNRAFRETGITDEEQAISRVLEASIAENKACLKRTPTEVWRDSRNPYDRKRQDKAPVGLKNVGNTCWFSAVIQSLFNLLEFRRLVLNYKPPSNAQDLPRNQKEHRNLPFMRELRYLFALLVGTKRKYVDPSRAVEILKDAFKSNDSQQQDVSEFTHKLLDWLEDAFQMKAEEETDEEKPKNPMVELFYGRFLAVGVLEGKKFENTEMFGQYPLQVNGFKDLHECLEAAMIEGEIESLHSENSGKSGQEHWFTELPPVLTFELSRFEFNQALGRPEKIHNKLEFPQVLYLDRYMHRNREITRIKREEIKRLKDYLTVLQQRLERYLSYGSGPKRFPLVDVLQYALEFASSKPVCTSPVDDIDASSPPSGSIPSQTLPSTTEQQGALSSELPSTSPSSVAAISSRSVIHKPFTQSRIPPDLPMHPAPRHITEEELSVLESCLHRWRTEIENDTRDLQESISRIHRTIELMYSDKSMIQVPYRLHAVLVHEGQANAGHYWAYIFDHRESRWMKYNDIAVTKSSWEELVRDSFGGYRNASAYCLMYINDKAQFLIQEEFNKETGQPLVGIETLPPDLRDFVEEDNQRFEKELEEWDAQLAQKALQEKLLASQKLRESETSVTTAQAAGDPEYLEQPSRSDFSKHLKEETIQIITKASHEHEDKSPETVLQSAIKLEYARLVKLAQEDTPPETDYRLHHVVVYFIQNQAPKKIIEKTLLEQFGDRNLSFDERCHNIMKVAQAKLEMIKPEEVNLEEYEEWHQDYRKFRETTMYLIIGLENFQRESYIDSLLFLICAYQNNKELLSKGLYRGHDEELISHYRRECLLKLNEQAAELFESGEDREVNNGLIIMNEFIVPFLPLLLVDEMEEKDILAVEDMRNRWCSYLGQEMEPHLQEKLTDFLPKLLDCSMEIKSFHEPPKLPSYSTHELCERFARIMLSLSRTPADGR
How it was run: as §1

[4] = target: T3, USP28 (UniProt Q96RU2)
T3 sequence (whole entry): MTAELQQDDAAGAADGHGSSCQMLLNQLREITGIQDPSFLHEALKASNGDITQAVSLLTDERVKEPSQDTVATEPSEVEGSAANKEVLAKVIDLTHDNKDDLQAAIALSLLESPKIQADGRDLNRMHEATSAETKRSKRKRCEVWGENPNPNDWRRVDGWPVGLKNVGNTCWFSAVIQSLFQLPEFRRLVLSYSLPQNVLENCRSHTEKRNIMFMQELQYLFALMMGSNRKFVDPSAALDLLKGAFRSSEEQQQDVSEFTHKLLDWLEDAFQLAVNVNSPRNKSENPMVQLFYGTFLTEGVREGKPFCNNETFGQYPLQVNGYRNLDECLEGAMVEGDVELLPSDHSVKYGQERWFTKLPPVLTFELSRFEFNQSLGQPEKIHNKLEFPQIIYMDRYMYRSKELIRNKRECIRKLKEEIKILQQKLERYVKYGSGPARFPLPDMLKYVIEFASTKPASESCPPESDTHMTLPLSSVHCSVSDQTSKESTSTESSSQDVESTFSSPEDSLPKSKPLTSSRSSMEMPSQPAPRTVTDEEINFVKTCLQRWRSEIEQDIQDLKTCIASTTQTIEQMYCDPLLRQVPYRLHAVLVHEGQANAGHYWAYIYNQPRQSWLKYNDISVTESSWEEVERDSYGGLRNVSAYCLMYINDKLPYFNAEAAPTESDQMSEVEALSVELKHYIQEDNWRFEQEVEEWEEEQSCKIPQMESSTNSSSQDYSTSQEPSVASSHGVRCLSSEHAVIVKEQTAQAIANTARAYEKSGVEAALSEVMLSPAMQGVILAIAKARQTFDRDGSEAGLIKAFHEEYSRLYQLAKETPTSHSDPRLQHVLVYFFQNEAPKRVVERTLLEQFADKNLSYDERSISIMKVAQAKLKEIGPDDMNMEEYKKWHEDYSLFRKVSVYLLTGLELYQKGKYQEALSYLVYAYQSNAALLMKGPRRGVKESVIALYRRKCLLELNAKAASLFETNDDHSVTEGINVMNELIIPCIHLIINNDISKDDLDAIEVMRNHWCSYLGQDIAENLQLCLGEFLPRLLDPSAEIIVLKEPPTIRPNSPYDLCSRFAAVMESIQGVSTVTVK
How it was run: as §1

Measured: log2 ratio of Biotin-Ahx-Ub-VS probe labelling

CC(NC(=O)CCl)c1cccc2ccccc12 (centres undefined)
inactive: [1] -0.242 | [2] -0.343 | [3] -0.33 | [4] -0.501
